Assay [1] in a line: Caspase-3/7 induction in HepG2 cells by small molecules, qHTS assay (AID 1346978). Note: nearly all actives have a fitted effect of over 15% in size. A digest of the protocol:
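Caspase-3/7 induction was measured by Caspase-Glo 3/7 luminescence (30 min, room temperature) after a 17 hr compound exposure of wild-type HepG2 cells seeded at 2,000 per well and pre-incubated 5 hr.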

A short description of assay [2]: Caspase-3/7 induction in CHO-K1 cells by small molecules, qHTS cell viability counter screen (AID 1346979). Note: nearly all actives have a fitted effect of over 35% in size. Note: potency is the fitted concentration of half-maximal effect. In outline:
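Following a 5hr settling period, CHO-K1 cells at 1,500 per well received DMSO-dissolved compounds. Cell viability was quantified 16hr later by CellTiter-Fluor fluorescence, measured after 1hr with reagent at 37C.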
For orientation: Quantitative high-throughput screening tests each substance at several concentrations.

Assay [3] is described as follows: Caspase-3/7 induction in CHO-K1 cells by small molecules, qHTS assay (AID 1346980). Note: nearly all actives have a fitted effect of over 15% in size. In outline: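 Luminescent Caspase-Glo 3/7 read (30min, room temperature) quantified apoptosis induction. Cells were wild-type CHO-K1, treated with compound for 17hr at 37 C and 5% CO2.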
Assay [4] in a line: Caspase-3/7 induction in HepG2 cells by small molecules, qHTS cell viability counter screen (AID 1346981). Note: nearly all actives have a fitted effect of over 30% in size. Note: potency is the fitted concentration of half-maximal effect. A digest of the protocol: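 CellTiter-Fluor fluorescence measured viability in the same wells used for Caspase-Glo 3/7. HepG2 (wild type) at 2,000 cells/well were pre-incubated 5 hr, dosed, and given reagent at 16 hr, with 1 hr further at 37C.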
For assay [5], the target named is Nuclear receptor subfamily 1 group I member 2 (Homo sapiens) (UniProt O75469). Description: Human pregnane X receptor (PXR) small molecule agonists, qHTS assay (AID 1346982). Note: nearly all actives have a fitted effect of over 35% in size. Note: potency is the fitted concentration of half-maximal effect. In outline: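 Agonist mode: luminescence from ONE-Glo after 24 h compound exposure at 37C in HepG2 cells carrying hPXR-responsive CYP3A4 luciferase, plated in charcoal-stripped serum medium 5 h beforehand.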
Nuclear receptor subfamily 1 group I member 2 (Homo sapiens), sequence (O75469 whole entry, looked up): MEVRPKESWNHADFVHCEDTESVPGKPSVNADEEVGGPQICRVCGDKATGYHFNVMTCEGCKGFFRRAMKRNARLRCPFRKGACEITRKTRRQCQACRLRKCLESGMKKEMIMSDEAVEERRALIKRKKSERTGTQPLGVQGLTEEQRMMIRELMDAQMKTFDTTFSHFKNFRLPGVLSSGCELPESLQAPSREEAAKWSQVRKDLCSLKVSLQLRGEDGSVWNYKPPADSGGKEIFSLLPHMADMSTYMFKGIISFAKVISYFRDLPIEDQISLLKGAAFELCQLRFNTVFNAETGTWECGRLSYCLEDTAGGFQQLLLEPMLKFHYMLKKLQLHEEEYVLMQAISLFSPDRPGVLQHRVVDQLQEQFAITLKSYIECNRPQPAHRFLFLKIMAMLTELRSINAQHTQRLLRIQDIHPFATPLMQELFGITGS

Assay [6] deals with Cytochrome P450 2D6 (Homo sapiens) (UniProt P10635). Description: Cytochrome P450 Family 2 Subfamily D Member 6 (CYP2D6) small molecule antagonists: luciferase reporter qHTS assay (AID 1671196). Note: nearly all actives have a fitted effect of over 50% in size. Note: potency is the fitted concentration of half-maximal effect. A digest of the protocol:
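CYP2D6 activity was followed as luminescence from its luciferin product after a 1 h NADPH-driven reaction at room temperature. Enzyme-substrate mix and compound were pre-incubated for 10 min, and the signal was read 20 min after adding detection reagent.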
(In general: A reporter such as luciferase makes a cellular process visible.)

The target in assay [7] is Cytochrome P450 2C19 (Homo sapiens) (UniProt P33261). Description: Cytochrome P450 Family 2 Subfamily C Member 19 (CYP2C19) small molecule antagonists: luciferase reporter qHTS assay (AID 1671197). Note: nearly all actives have a fitted effect of over 65% in size. Note: potency is the fitted concentration of half-maximal effect. In outline:
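P450-Glo CYP2C19 system: enzyme-substrate mix with compound 10 min at room temperature, then NADPH regeneration solution, 1 h at 37C. Proluciferin-to-luciferin conversion detected by luminescence after 20 min with detection reagent; ketoconazole as positive control.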

Several values for one entry are separate records, joined by “and”; a condition that tells them apart may be missing. Equal entries are not always repeated. Results filed as inconclusive are left out. A structure can be active in one record and inactive in another. Activity calls are given as the source filed them. Calls come from the whole dose curve; as a rule, active = well fitted curve in the direction sought with a large enough effect in the repeat runs; inconclusive = weak or mixed curves; inactive = no such curve, though single readings can be large; an effect the other way counts as inactive or inconclusive.

Cytochrome P450 2C19 (Homo sapiens), sequence (P33261 whole entry, looked up): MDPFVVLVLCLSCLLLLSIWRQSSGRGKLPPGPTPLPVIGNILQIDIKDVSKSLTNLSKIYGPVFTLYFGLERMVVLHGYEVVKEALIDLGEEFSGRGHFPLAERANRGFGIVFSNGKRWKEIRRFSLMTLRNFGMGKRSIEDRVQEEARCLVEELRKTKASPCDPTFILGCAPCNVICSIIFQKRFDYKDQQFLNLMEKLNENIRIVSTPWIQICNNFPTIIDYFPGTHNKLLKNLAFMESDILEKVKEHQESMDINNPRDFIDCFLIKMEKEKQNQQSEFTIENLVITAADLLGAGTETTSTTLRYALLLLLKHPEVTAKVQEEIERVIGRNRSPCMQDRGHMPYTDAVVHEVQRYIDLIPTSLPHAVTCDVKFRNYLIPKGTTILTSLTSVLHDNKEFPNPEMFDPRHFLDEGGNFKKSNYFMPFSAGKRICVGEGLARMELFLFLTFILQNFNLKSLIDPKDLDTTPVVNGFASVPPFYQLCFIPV
Cytochrome P450 2D6 (Homo sapiens), sequence (P10635 whole entry, looked up): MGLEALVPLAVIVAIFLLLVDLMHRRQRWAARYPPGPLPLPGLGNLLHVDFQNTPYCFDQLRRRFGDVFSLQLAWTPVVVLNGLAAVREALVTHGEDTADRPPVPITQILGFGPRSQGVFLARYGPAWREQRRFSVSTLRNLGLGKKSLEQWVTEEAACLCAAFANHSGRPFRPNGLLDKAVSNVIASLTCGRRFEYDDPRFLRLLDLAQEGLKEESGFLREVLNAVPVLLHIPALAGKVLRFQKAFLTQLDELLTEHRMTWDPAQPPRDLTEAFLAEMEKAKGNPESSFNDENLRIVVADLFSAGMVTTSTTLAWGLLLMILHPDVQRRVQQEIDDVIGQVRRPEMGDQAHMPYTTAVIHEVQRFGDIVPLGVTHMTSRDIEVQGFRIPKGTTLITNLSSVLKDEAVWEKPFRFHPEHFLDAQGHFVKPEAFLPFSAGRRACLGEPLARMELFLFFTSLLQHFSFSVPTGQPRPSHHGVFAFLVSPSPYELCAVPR

As to `O=C(O)CCN(C1(C(=O)NO)CCCC1)S(=O)(=O)c1ccc(Oc2ccc(F)cc2)cc1`, the Potency entry in assay [1], in assay [2], in assay [3], in assay [4], in assay [5] and in assay [6] was “inactive” each time. The Potency entry in assay [7] was “inactive”.
On to `CC1=CCC(=C(C)C)CC1`, for which the Potency result in assay [1], in assay [2], in assay [3], in assay [4] and in assay [6] was “inactive” throughout. In addition, the values for the Potency in assay [5] and in assay [7] were 43.3 µM (active) and 79.6 µM (active), respectively.
Turning to `C=C(C)c1cccc(C(=C)C)c1`, the Potency result in assay [1], in assay [2], in assay [3], in assay [4], in assay [5] and in assay [6] was “inactive” each time. Moreover, in assay [7], the Potency entry is “inactive”.
Consider `Cc1c2ccccc2c(C)c2c1ccc1ccccc12`, for which the Potency entry in assay [1], in assay [3] and in assay [6] was “inactive” in each case. Further, the Potency in assay [2] was 61.1 µM (active); in assay [4], “inactive and 61.1 µM (active)”; in assay [5], 30.3 µM (active) and 17.2 µM (active); in assay [7], 4.98 µM (active) and 3.99 µM (active).
Consider `C=Cc1cccc(C)c1`, for which the Potency entry in assay [1], in assay [3], in assay [4], in assay [5] and in assay [7] was “inactive” in each case. Further, the Potency in assay [2] was 60.5 µM (active) and inactive.
In the case of `CC(C)(C)c1csc(-c2cc3cc(OCc4ccccc4CC(=O)O)ccc3o2)n1`, the Potency entry in assay [1], in assay [3], in assay [6] and in assay [7] was “inactive” each time. In addition, the Potency is 61.1 µM (active) in assay [2], 68.6 µM (active) in assay [4] and 61.1 µM (active) in assay [5].
Turning to `OC[C@H]1O[C@H](O[C@H]2O[C@H](CO)[C@@H](O)[C@H](O)[C@H]2O)[C@H](O)[C@@H](O)[C@@H]1O`, the Potency entry in assay [1], in assay [2], in assay [3], in assay [4], in assay [5] and in assay [7] was “inactive” each time.
For `COc1ccc(NC(=O)CC(C)=O)cc1`, the Potency entry in assay [1], in assay [2], in assay [3], in assay [4], in assay [5] and in assay [6] was “inactive” in each case. In assay [7], the Potency entry was “inactive”.
Turning to `Clc1ccnc(Cl)n1`, the Potency entry in assay [1], in assay [2], in assay [3], in assay [4], in assay [5] and in assay [6] was “inactive” each time. In assay [7], the Potency result was “inactive”.
On to `O=C(O)c1ccc2cc(C(=O)O)ccc2c1`, for which the Potency entry in assay [1], in assay [2], in assay [3], in assay [4], in assay [5] and in assay [6] was “inactive” throughout. Further, in assay [7], the Potency is 32 µM (active).
For `Nc1ccc(NCCO)c([N+](=O)[O-])c1`, the Potency entry in assay [1], in assay [3] and in assay [5] was “inactive” each time. Besides, the Potency in assay [2] is 43.3 µM (active); in assay [4], 48.6 µM (active); in assay [7], 79.6 µM (active).
Take `CCN(CCN)c1cccc(C)c1`: the Potency entry in assay [1], in assay [2], in assay [3] and in assay [4] was “inactive” each time. The Potency in assay [5] was 61.7 µM (active) and 61.1 µM (active); in assay [6], 2.54 µM (active) and 10 µM (active); in assay [7], 7.17 µM (active) and 35.6 µM (active).
Take `CC(C)(C)C1CCC(=O)CC1`: the Potency entry in assay [1], in assay [2], in assay [3], in assay [4], in assay [5] and in assay [6] was “inactive” in each case. For the same compound, the Potency in assay [7] is 7.96 µM (active).
`NC(=O)c1cccc([N+](=O)[O-])c1`: the Potency result in assay [1], in assay [2], in assay [3], in assay [4], in assay [5] and in assay [6] was “inactive” throughout. Further, the Potency result in assay [7] is “inactive”.
With `CCCCCCCC`, the Potency entry in assay [1], in assay [2], in assay [3], in assay [4], in assay [5] and in assay [7] was “inactive” each time.
Take `C=C(C)C(=O)OCCCCCCCCCC`: the Potency entry in assay [1] and in assay [3] was “inactive” each time. For the same compound, the Potency in assay [2] was 54.9 µM (active); in assay [4], 61.6 µM (active); in assay [5], 30.9 µM (active); in assay [7] it was 56.8 µM (active).
Turning to `C#Cc1ccc(-c2ccccc2F)cc1`, the Potency result in assay [1], in assay [2], in assay [3], in assay [4], in assay [5] and in assay [6] was “inactive” each time. In addition, the Potency in assay [7] was 7.76 µM (active).
With `CCc1ccc(Br)cc1`, the Potency result in assay [1], in assay [2], in assay [3], in assay [4], in assay [5] and in assay [6] was “inactive” each time. Moreover, the Potency entry in assay [7] is “inactive”.
Turning to `CNc1ccc([N+](=O)[O-])cc1`, the Potency result in assay [1] and in assay [3] was “inactive” each time. The Potency was 48.7 µM (active) in assay [2], 30.7 µM (active) in assay [4], 54.6 µM (active) in assay [5] and 35.7 µM (active) in assay [7].
For `Cc1ccc(O)c(N)c1`, the Potency entry in assay [1], in assay [3] and in assay [4] was “inactive” in each case. The Potency in assay [2] was 61.2 µM (active); in assay [5], 48.6 µM (active); in assay [6], 35.6 µM (active); in assay [7] it was 35.6 µM (active).
Consider `CN(C)Cc1ccccc1O`, for which the Potency entry in assay [1], in assay [2], in assay [3], in assay [4], in assay [5] and in assay [6] was “inactive” throughout. Also, the Potency result in assay [7] is “inactive”.
Regarding `CCN(CC)c1ccc2c(-c3ccc(S(=O)(=O)O)cc3S(=O)(=O)[O-])c3ccc(=[N+](CC)CC)cc-3oc2c1`, the Potency entry in assay [1], in assay [3] and in assay [5] was “inactive” each time. Moreover, the Potency was 6.31 µM (active) in assay [2], 8.91 µM (active) in assay [4], 29.2 µM (active) in assay [6] and 92.2 µM (active) in assay [7].
Regarding `Clc1sc(Cl)c(Cl)c1Cl`, the Potency entry in assay [1], in assay [2], in assay [3], in assay [4], in assay [5] and in assay [6] was “inactive” in each case. For the same compound, the Potency result in assay [7] was “inactive”.
Take `CCCC1CCC(=O)CC1`: the Potency entry in assay [1], in assay [2], in assay [3], in assay [4], in assay [5] and in assay [6] was “inactive” in each case. Moreover, the Potency entry in assay [7] is “inactive”.

The values are drawn from PubChem BioAssay (Tox21).
